Screening results from PubChem.
MBD2 inh: MBD2-methylated oligo binding inhibition; Q9UBB5; TR-FRET, MBD2 binding to methylated oligonucleotide; inhibition, % at 4.4 µM; actives 0.31% (n = 370,000); in the data active = inhibition above about 13%
PLC-gamma1 inh: inhibitors of human phospholipase C gamma1 | purified PLC-gamma1, fluorogenic substrate, fluorescence | actives 0.84% (n = 370,000) | inhibition, % at 12.2 µM | P19174; in the data active = inhibition above about 9.5%
PLCb3 inh: PLC-beta3 (human) inhibition, primary screen; Purified PLC-beta3, fluorogenic substrate, fluorescence; inhibition, % at 12.2 µM; actives 0.18% (n = 370,000); AID 720704; in the data active = inhibition above about 11%;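 note: 0% = median of compound wells on plate and 100% = full blocker control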
UHRF1 MBD2 ctr: UHRF1 methyl-DNA binding inhibition; inhibition, % at 4.4 µM; UHRF1 binding to methylated oligo, TR-FRET; Q96T88; actives 0.75% (n = 370,000); AID 687016;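 note: UHRF1 SRA domain binding a hemimethylated CpG hairpin DNA probe; 0% = median of test compound wells and 100% = reference inhibitor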
LEDGF integ inh: blocks HIV-1 LEDGF/p75-dependent DNA integration; TR-FRET IN-LEDGF/p75 DNA integration, Eu/Cy5; inhibition, % at 3.7 µM; actives 0.64% (n = 370,000); AID 743269;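 active = inhibition above the screen-wide mean plus 3 SD, cut at about 13% in these data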;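 note: signal is the Cy5 over europium emission ratio at 671 and 618 nm; 0% = plate median of compound wells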
UHRF1 ctr MBD2: counter-screen for MBD2 inhibitors: human UHRF1 methylated DNA binding inhibitors. shares compounds with MBD2 inh. UHRF1 binding to methylated oligonucleotide, TR-FRET. inhibition, % at 4.4 µM. actives 25% (n = 1,000);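 note: UHRF1 SRA domain binding a labeled hemimethylated CpG hairpin DNA; 0% = vehicle only and 100% = reference inhibitor with vehicle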
MBD2 confirm: MBD2-DBD methyl-DNA binding inhibition, TR-FRET confirmation; shares compounds with MBD2 inh; TR-FRET MBD2-DBD binding to methylated oligonucleotide; inhibition, % at 4.4 µM; actives 26% (n = 1,000); in the data active = inhibition above about 14%
The depositor's hits bear a star; / = no result shown. In the library only some 2.3% were active in any assay of this set; here they are far more common. Cut-off read from the data, not from the text of the source, unless noted: active = inhibition above about 21%; inactive = the rest.

SMILES	MBD2 inh	PLC-gamma1 inh	PLCb3 inh	UHRF1 MBD2 ctr	LEDGF integ inh	UHRF1 ctr MBD2	MBD2 confirm
CCCCCNC(=O)N[C@H](C(=O)O)C(C)C	16*	0	1	1	2	8	5
COC(=O)c1cc(S(=O)(=O)N2CCCN(C(C)=O)CC2)cn1C	0	-1	4	-3	2	/	/
CC(=O)OCCNc1cc(N2CCN(C)CC2)c2noc3c2c1C(=O)c1ccccc1-3	20*	-1	3	36*	-6	25*	11
Cn1cc(C[C@H](NC(=O)OC(C)(C)C)C(=O)N[C@@H](CO)Cc2ccccc2)c2ccccc21	26*	1	2	2	1	7	2
CCN1Cc2nnn(Cc3ccc(C)cc3)c2-c2ccccc2S1(=O)=O	-1	-1	0	-1	-1	/	/
COc1ccc(C=Nn2c(-c3ccccc3F)n[nH]c2=S)cc1OCc1ccccc1	1	2	3	3	4	/	/
CC(Sc1nnc(CN2CCCC2)n1Cc1ccccc1)C(=O)Nc1ccccc1 (configuration not stated)	34*	3	-7	2	-8	7	2
O=C(/C=C/c1ccccc1)N1CCC[C@H]1CO	-1	0	2	-1	-2	/	/
COC(=O)c1cc(C(=O)OCC(=O)NC(=O)NCc2ccccc2)cc([N+](=O)[O-])c1	17*	-3	-7	19	-1	4	2
CC1=NNC(=O)C1CCC(=O)N/N=C/c1ccccc1 (configuration not stated)	27*	2	-4	-1	-5	7	2
O=C(COc1ccc(Br)cc1)N1CCN(c2ccc([N+](=O)[O-])c(N3CCCCC3)c2)CC1	1	5	5	-6	-1	/	/
COc1ccc(C2SCC(=O)N2c2ccc(OC)cc2)cc1 (configuration not stated)	2	0	-5	0	0	/	/
O=C1OC(/C=C/c2ccccc2)=NC/1=C/C=C/c1ccccc1	0	-2	-1	2	1	/	/
COC(=O)c1ccc(Cn2cnc3c(N)ncnc32)cc1	1	-5	1	0	3	/	/
O=C(O)C1CCCCC1C(=O)Nc1cccc(Br)c1 (configuration not stated)	40*	3	7	67*	5	63*	41*
COc1ccc(C(=O)OCC(=O)c2c[nH]c3ccccc23)cc1OC	14*	-10	-26	22*	0	5	2
CCCCN=C(N)NC(=O)OCc1ccccc1	1	0	6	0	-1	/	/
CC(C)(C)CC(=O)NC(=S)Nc1ccccc1C(F)(F)F	16*	1	-4	23*	1	11	4
COc1ccc(C(=O)/C=C(\C)Nc2ccc(NC(C)=O)cc2)cc1	0	3	-9	8	6	/	/
COC(CNC(=O)[C@H](Cc1ccccc1)NC(C)(C)C(=O)NC1CCCCC1)OC	4	-2	0	4	-4	/	/
COc1ccc(OC)c(NC(=O)COC(=O)c2cc3c(s2)CCC3)c1	19*	-5	-10	47*	7	40*	35*
CCC(=O)N1CCc2cc(Br)c(S(=O)(=O)NCCCN(CC)Cc3ccccc3)cc21	2	-2	1	-1	0	/	/
O=C(O)C1CSC(c2ccco2)N1 (configuration not stated)	34*	-5	-12	65*	48*	/	/
CC(=O)c1cc(-c2ccc(Cl)c(C(F)(F)F)c2)c(=O)n2c1CCC2	-7	-18	-20	0	1	/	/
